Assay outcomes (PubChem BioAssay)
Rows were chosen to be rich in hits. Some 3% of all compounds tested hit in one or more screens of this group.
BioA inh – blocks M. tuberculosis BioA enzyme activity; purified M. tuberculosis BioA enzyme, plate reader; inhibition, % at 9.99 µM; 360,000 compounds, 0.096% hits; AID 602481; in the data active = inhibition above about 40%
GDH-TPI counter-1 – counter-screen for M. tuberculosis FBA inhibitors: GDH-TPI coupled enzymes. GDH-TPI coupled enzyme counterscreen, NADH absorbance. AID 588335. 360,000 compounds, 1.2% hits. inhibition, % at 4.8 µM; in the data active = inhibition above about 30%;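 also: 0% = DMSO wells and 100% = wells lacking the enzyme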
FBA Mtb inh – Mtb fructose-bisphosphate aldolase inhibition. 360,000 compounds, 2.3% hits. P9WQA3. inhibition, % at 1 µM. purified M. tuberculosis FBA, fluorescence read-out;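 also: 0% = vehicle and 100% = reference inhibitor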
Rv3671c inh – inhibitors of M. tuberculosis serine protease Rv3671c | 320,000 compounds, 0.048% hits | inhibition, % at 5.96 µM | P9WHR9; in the data active = inhibition above about 38%;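 also: extracellular domain of Rv3671c used as enzyme; 0% = enzyme with DMSO and 100% = no enzyme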
Target sequence (P9WHR9 whole entry, looked up, the tested form may be a part): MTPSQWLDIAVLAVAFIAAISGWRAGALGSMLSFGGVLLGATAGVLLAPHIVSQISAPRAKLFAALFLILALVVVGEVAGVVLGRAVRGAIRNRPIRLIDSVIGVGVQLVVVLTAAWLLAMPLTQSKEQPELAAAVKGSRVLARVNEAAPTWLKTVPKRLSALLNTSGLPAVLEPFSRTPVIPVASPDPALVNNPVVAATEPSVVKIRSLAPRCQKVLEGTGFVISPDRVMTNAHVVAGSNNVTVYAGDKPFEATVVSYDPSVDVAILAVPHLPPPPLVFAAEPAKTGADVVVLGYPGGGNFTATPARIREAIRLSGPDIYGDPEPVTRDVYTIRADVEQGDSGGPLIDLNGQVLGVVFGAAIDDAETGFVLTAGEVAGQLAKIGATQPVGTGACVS
FadD28 FP inh – inhibitors of Mycobacterium tuberculosis FadD28 bisubstrate binding; FadD28 bisubstrate probe binding, fluorescence polarization; AID 588549; inhibition, % at 12.5 µM; 360,000 compounds, 0.22% hits; in the data active = inhibition above about 8.5%, passing the limit was not always enough
Mtb FBA confirm – confirmation of M. tuberculosis fructose-bisphosphate aldolase inhibitors. shares compounds with FBA Mtb inh. purified M. tuberculosis FBA, fluorescence read-out. inhibition, % at 1 µM. 5,600 compounds, 78% hits. AID 651616;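 also: 0% = vehicle wells and 100% = reference inhibitor wells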
GDH-TPI counter-2 – inhibits GDH-TPI coupling enzymes, flagging Mtb FBA hits | shares compounds with FBA Mtb inh | GDH-TPI coupled enzyme counterscreen, fluorescence | inhibition, % at 1 µM | 5,600 compounds, 81% hits | AID 652141; in the data active = inhibition above about 10%
GDH-TPI dose – GDH-TPI dose response counter-screen for Mtb FBA | shares compounds with FBA Mtb inh | GDH-TPI coupled enzyme assay, fluorescence, artifact counterscreen | IC50, µM | 170 compounds, 79% hits | AID 652145; call rule not given here
Numbers without * were called inactive; . = not tested or not shown; + = active, no number. Rule as the data show it, unless noted: active = inhibition above about 27%; inactive = the rest.

SMILES	BioA inh	GDH-TPI counter-1	FBA Mtb inh	Rv3671c inh	FadD28 FP inh	Mtb FBA confirm	GDH-TPI counter-2	others
CC(C)c1ccc(NC(=S)N2CCCC2)cc1	-6	0	10	-2	1	.	.
COCCCNC(=O)c1c(NC(=O)c2ccco2)n(Cc2ccccc2)c2nc3ccccc3nc12	4	15	45*	-21	0	47*	37*
Cc1c(NC(=S)N/N=C/c2ccc(N(C)C)cc2)c(=O)n(-c2ccccc2)n1C	.	33*	33*	8	-1	116*	88*
CC(C)NC(=O)C1(C)Cc2c(-c3ccc(N(C)C)cc3)ccnc2O1 (stereo unspecified)	0	12	38*	.	-1	+	+
COc1ccc(NC(=O)N(C)C[C@H]2Oc3ccc(NC(=O)CCCN(C)C)cc3C(=O)N([C@H](C)CO)C[C@H]2C)cc1	-2	.	.	.	.	.	.
C[C@H]1CCCCO[C@@H](CN(C)C(=O)Nc2ccc(C(F)(F)F)cc2)[C@@H](C)CN([C@@H](C)CO)C(=O)c2cc(NC(=O)Nc3ccccc3)ccc2O1	-2	.	.	.	.	.	.
COc1cc(-c2ccc3cc(OC)c(OC)c(OC)c3c2)cc(OC)c1OC	0	1	45*	.	-4	8	6
COc1ccc(Cn2cc(Cn3c4ccccc4c(=O)n3C(C)C)nn2)cc1	4	.	105*	.	0	77*	55*
Cc1cccn2c(=O)c3cc(S(=O)(=O)c4ccc(Br)cc4)c(=N)n(C4CCCC4)c3nc12	1	-4	0	4	-3	.	.
O=C(Cn1c2ccccc2c(=O)c2ccccc21)Nc1cccc(F)c1	.	6	90*	-95	-2	100*	71*
Cc1nc2nc(-c3ccc(F)cc3)cn2nc1C	.	9	50*	3	0	43*	38*
N#C[C@H]1[C@@H](c2ccc(-c3cccnc3)cc2)[C@@H](CO)N1C(=O)C1CCOCC1	4	.	.	.	.	.	.
COc1ccccc1CNc1nc(-c2ccccc2CO)c2sccc2n1	1	6	51*	.	-4	130*	90*
O=C(CCNc1cccc(F)c1)c1cc2ccccc2o1	.	3	28*	0	-1	4	-5
CSc1nc2c(c(=O)[nH]1)C(c1ccccc1)C1=C(CC(C)(C)CC1=O)N2 (stereo unspecified)	.	6	29*	0	-3	68*	45*
Nc1ccc(-c2nc3ccc(-c4nc5ccccc5o4)cc3[nH]2)cc1	-1	57*	84*	14	-3	36*	25*
C/C=C/c1ccc([C@H]2[C@@H](CNC(=O)C3CC3)N(C(=O)NCCC)[C@H]2CO)cc1	-4	.	.	.	.	.	.
COc1cccc(NC(=O)N(C)C[C@H]2OCc3ccccc3-c3c(n(C)c4ccccc34)C(=O)N([C@@H](C)CO)C[C@@H]2C)c1	1	.	.	.	.	.	.
COc1ccc2oc(-c3ccccc3)c(C(=O)N(C)C)c2c1	0	10	34*	0	1	120*	113*
CCOc1ccc(CCNC(=O)c2ccc3nc(CC)c(CC)nc3c2)cc1	-2	15	3	-6	-1	.	.
CCOc1ccc2[nH]c(C)cc(=O)c2c1	-1	19	17	-5	0	.	.
CCOC(=O)c1cc2c(=O)n3ccccc3nc2n(CCOC)c1=NC(=O)c1c(-c2c(F)cccc2Cl)noc1C	-1	37*	49*	-3	0	178*	166*
Cc1noc(C)c1NC(=O)N(C)C[C@H]1Oc2ccc(NC(=O)Cc3ccccc3)cc2C(=O)N([C@@H](C)CO)C[C@@H]1C	-7	.	.	.	.	.	.
Cc1ccc(-c2nc(CCNC(=O)c3ccco3)cs2)cc1	0	-11	1	1	0	.	.
C[C@@H]1CN([C@H](C)CO)S(=O)(=O)c2ccc(-c3ccccc3)cc2O[C@H]1CN(C)S(C)(=O)=O	1	.	.	.	.	.	.
